The entries come from a sample that favours hits as a whole.
HCMV NEC inh = inhibitors of HCMV UL50-UL53 nuclear egress complex interaction. AID 1918969. actives 0.15% (n = 190,000). HTRF UL50-UL53 interaction, normalized percent inhibition. inhibition, % (no concentration beside the values); in the data active = inhibition above about 27%, passing the limit was not always enough
Sa growth inh = blocks Staphylococcus aureus growth | S. aureus RN4220 growth, OD600, 20 h, 42 °C; active compounds read low | relative growth, % (test concentration not listed) | actives 0.53% (n = 170,000);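 active = relative growth at most 50% at the other temperature and 20+ points below 30 °C, or under 10% at both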
Sa helicase inh = S. aureus DNA helicase inhibition | inhibition, % (concentration not given with the values) | AID 485395 | actives 0.05% (n = 120,000) | purified S. aureus helicase, fluorescence unwinding assay; in the data active = inhibition above about 25%, passing the limit was not always enough;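 also: 0% = mean of negative control wells and 100% = mean of positive control wells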
Numbers without * were called inactive; / = no result given.

SMILES	HCMV NEC inh	Sa growth inh	Sa helicase inh
Cn1cc(C(=O)Nc2cccc(Br)c2)c2[nH]c(=O)n(-c3ccc(F)cc3)c(=O)c21	-25	/	/
CO/N=C(\C(=O)O)c1csc(N)n1	-19	92	17
N#C/C(=C(/O)COc1ccccc1)c1nc2ccccc2s1	-6	81	12
N#C[C@@H]1C[C@@](C#N)(C(=O)c2ccccc2)[C@H]2C=Cc3ccccc3N12	-38	5.3*	-2
COc1ccc(Nc2cc(C)nc3ccc(OC)cc23)cc1	-64	88	63*
CNc1ccc(O)cc1	69*	103	28
CCCCCS(=O)(=O)c1oc(-c2cccs2)nc1S(=O)(=O)c1ccc(C)cc1	-16	88	/
CN1/C(=C/C=C(C#N)C#N)C=Cc2ccccc21	-35	76	-50
NNc1nnc(-c2ccccc2)c(-c2ccccc2)n1	-42	31	23
N=c1n(CCN2CCCCC2)c2ccccc2n1CC(O)COc1ccc(Cl)cc1Cl (stereo unspecified)	10	0.3*	/
CCN1CCN(S(=O)(=O)c2cc(-c3ccno3)sc2C)CC1	-22	/	/
Cc1cc(NC(=O)CN(Cc2ccccc2)S(=O)(=O)/C=C/c2ccccc2)no1	-14	94	-10
c1ccc(Cn2cnc3cc4c(cc32)OCCO4)cc1	8	/	/
CCOC(=O)c1c(C)[nH]c(C)c1C(=O)CSC1=Nc2ccccc2C2CC=NN12 (stereo unspecified)	-14	68	11
O=C1OC(c2ccccc2)=C/C1=C/c1ccccc1	1	-0.6*	/
CCc1nnc(NC(=O)c2ccc(S(=O)(=O)N(C)C)cc2)o1	-38	79	0
CC(C)Cn1cnc2scc(-c3ccccc3)c2c1=O	-16	/	/
O=C(O)CN1C(=O)COc2cc(Cl)ccc21	-22	/	/
CCCn1cnc2cc(NCc3ccc(Br)cc3)ccc21	8	0.3*	5
CCCNC(=O)C1CCN(C(=O)N2CCOc3ccccc32)CC1	-21	96	13
Cc1c(-c2ccccc2)cc2ccccn12	-45	4.3*	-18
Cn1nc(C2CC2)cc1C(=O)O	4	81	-12
CC(C)NC(=O)CCCCn1c(=O)c2ccccc2n(CC(=O)NCc2ccccc2Cl)c1=O	-8	/	/
Oc1c(C(c2ccc(C(F)(F)F)cc2)N2CCCC2)ccc2cccnc12 (stereo unspecified)	-12	1.1*	-13
CCOC(=O)c1oc2ccccc2c1CN1C(=O)c2ccccc2C1=O	-12	92	-20
SMILES	HCMV NEC inh	Sa growth inh	Sa helicase inh
Cc1ccc2oc(-c3ccccc3)cc(=O)c2c1	-2	97	/
Cc1cc(C)c2c(n1)SCCN2C(=O)NCC(=O)NCc1ccccn1	-10	/	/
Cc1ccc(-n2nnc3c(SCC(=O)Nc4cc(C)on4)ncnc32)cc1	-35	83	2
[N-]=[N+]=c1c(=O)ccc2c(=O)c3ccccc3c(=O)c1=2	-128	6.1*	13
CCS(=O)(=O)c1oc(-c2ccc(F)cc2)nc1S(=O)(=O)c1ccccc1	-12	2.2*	/
CC(=O)N1CCN(Cc2csc(Nc3ccccc3)n2)CC1	-34	106	-6
CCC(=O)c1cc(Cl)cc(Cl)c1O	-7	124	8
COc1ccc(S(=O)(=O)N2CCOCC2)cc1-c1nnc2c3ccccc3c(C)nn12	54*	115	7
Cc1noc(C)c1C(=O)Nc1nnc(SCc2ccc(Cl)cc2)s1	2	4.9*	4
CC1CCN(c2c(-c3ccc(Cl)cc3)c(=O)c2=O)CC1	-73	/	/
Cc1cccc(OC(=O)c2cc(-c3ccc(C)c(C)c3)on2)c1	-4	0.8*	/
Clc1cc(Br)ccc1-c1ccc(CNCC2CCNCC2)o1	-12	/	/
COc1ccc(S(N)(=O)=O)cc1-c1nnc2c3ccccc3c(C)nn12	/	62	-5
C=C(C)C1Cc2cc3ccc(=O)oc3cc2O1 (stereo unspecified)	-23	103	1
CCOC(=O)COc1c(Cl)cc(/C=C2/NC(=O)NC2=O)cc1OC	-72	84	-12
CCS(=O)(=O)N1CCN(C(=O)c2nsc3ccc(C)cc23)CC1	-14	/	/
Cc1ccc(C)c([C@H]2[C@H](C(=O)c3ccccc3)N3c4ccccc4C=CC3C2(C#N)C#N)c1 (stereo partly specified)	-37	56	-6
O=C(CCN1C(=O)c2cccnc2Sc2ccccc21)N1CCc2ccccc21	-23	101	-3
O=C(c1ccc2noc(-c3ccc(Cl)cc3)c2c1)N1CCN(c2ccccc2F)CC1	2	/	/
O=C1CC(=O)N(Cc2ccco2)C(=O)N1	87*	98	-9
N#CC(C#N)=NNc1ccc2c(c1)OCCO2	-62	-0.1*	21
COC(=O)C1=C(C)NC(=O)C1(NS(=O)(=O)c1ccc(C)cc1)C(F)(F)F (stereo unspecified)	4	72	4
CCCCOC(=O)c1cccc(NC(=O)c2cc3ccccc3o2)c1	138*	94	/
CCOC(=O)COc1ccc(Br)cc1C=C1C(=O)NC(=O)NC1=O	57*	/	/
COc1ccc(-c2cnc(C)o2)cc1S(=O)(=O)Nc1ccc(S(N)(=O)=O)cc1	2	/	/
SMILES	HCMV NEC inh	Sa growth inh	Sa helicase inh
CCN(CC)c1ccc(-n2cccc2)cc1	-38	105	-13
COc1ccc(Cn2ccc3nc(C)c(C(=O)NC4CCCCC4)cc3c2=O)cc1	-9	/	/
COc1cc(C(=O)Oc2cc(C)cc(C)c2)cc(OC)c1OC	0	103	/
CC1CC(=O)N(CC(=O)NC2CCCCC2)c2cc(S(=O)(=O)N3CCCCC3)ccc2S1 (stereo unspecified)	-23	/	/
CCCCOC(=O)c1ccc(NC(=O)c2cc(=O)c3ccccc3o2)cc1	-23	97	/
Cc1cc(=O)[nH]c(SCC(=O)Nc2ccc(Br)cc2)c1C#N	-8	7.7*	0
Cc1cc(=O)[nH]c(SCC(=O)Nc2ccc(N3CCCC3)cc2)c1C#N	-10	87	14

Screening results (PubChem)
